# Laboratory results reported in ChEMBL document CHEMBL3988442, “University of Dundee, Small-Polar-MMV Screening Library” (2021).
# The campaign covered roughly 53,000 compounds. About 900 (1.7%) showed an effect of 50% or more. What follows is part of a selection rich in strong results, with near analogues and random picks from the rest.
# Tested on: Mycobacterium tuberculosis
# Assay: Cornell - Phenotypic assay to identify agents that inhibit growth of Mycobacterium tuberculosis
# Type: functional
# Parameters: scale not given: direction of the effect not stated beside the values
# Settings: 10 mM as filed; unlikely as a test dose
row,SMILES,Percent Effect [%]
1,CN(C)c1nc2n(c(=O)n1)CCN2C(=O)Nc1ccc(Cl)c(Cl)c1,104.9
2,CS(=O)(=O)N1CCN(c2cc(N3CCCC3CO)ncn2)CC1 (configuration not stated),0.6089
3,C[C@@H]1CN(C2CCN(c3ccccc3F)CC2)C[C@]1(C)O,-0.763
4,COc1cccc(OC2CN(C(=O)c3sccc3C)C2)c1,55.64
5,Cc1nn(-c2ccc(F)cc2)c2[nH]nc(N)c12,67.22
6,CCCN1CCN(Cc2cc(Cl)cc(Cl)c2)[C@H]2CS(=O)(=O)C[C@H]21,-17.23
7,Cl.Cl.Clc1cccc(C[C@@H]2NCCC[C@@H]2Nc2ccccc2)c1,55.37
8,COCc1nc2cc(NCc3ccc(CO)o3)ccc2o1,97.16
9,Cc1cc(NCCSc2nccn2C)n2nc(C)c(C)c2n1,27.83
10,COc1cccc(Nc2nc(N3CCCC3)nc3c2CNCC3)c1.Cl,17.23
11,Cc1cc(C)n(C2CCN(S(=O)(=O)N3CCOCC3)CC2)n1,-10.91
12,CC1CCN(Cc2ccccc2CNC(=O)C2CNC(=O)N2)CC1 (configuration not stated),-0.9762
13,CCc1cnc(CN(C(C)=O)C2CCN(CCc3ccccc3)C2)o1 (configuration not stated),-5.219
14,Cn1cc(CN(Cc2ccccc2)CC(O)c2cccs2)cn1 (configuration not stated),103.2
15,CN(C)CCN1CC(C(=O)N(C)Cc2cc3cc(F)ccc3[nH]2)CC1=O (configuration not stated),29.76
16,Cc1cc(CNc2cc(Cl)ccc2Cl)no1,51.97
17,CCOc1ncccc1CNCc1c(C(C)C)nn(C)c1N(C)C,-29.31
18,COC(=O)[C@@H]1Cc2c[nH]c3cccc(c23)[C@H](CC(C)C)N1,105.3
19,C[C@@H](O)CNC(=O)c1nc(Cc2c(Cl)cccc2Cl)no1,33.25
20,CCN1CCN(c2ccc(NC(=O)CC(C)C)c(C)c2)CC1,-22.64
21,CCCN(CC1COc2ccccc2O1)C(=O)CCN1C(=O)CCC1=O (configuration not stated),17.77
22,CNC(=O)[C@@H]1CN(Cc2ccccc2)C[C@H]1C(=O)c1ccc(F)cc1,28.54
23,COc1cccc(CN(C)C(=O)CCC(=O)c2ccc(Cl)cc2)c1OC,54.4
24,CCCC(NC(=O)c1cscc1C)c1nnn[nH]1 (configuration not stated),-31.84
25,Cn1cc(-c2ccc(C3CCCCN3Cc3cccnc3)cn2)cn1 (configuration not stated),36.92

row,SMILES,Percent Effect [%]
1,CCC(CN1CCOCC1)n1cncc1-c1ccc2c(c1)CCCN2C.Cl (configuration not stated),15.31
2,CC(C)CC(=O)N1CC[C@H]2C[C@H](c3nccs3)O[C@@H]2C1,29.2
3,c1cc(CN2CCCC(c3ccnc4nccn34)C2)ccn1 (configuration not stated),21.25
4,Cc1cc(NC(=O)c2ccc(N3CCOCC3)cc2)[nH]n1,29.03
5,Clc1ccc(CNc2ccc(Cl)cn2)cc1,-25.47
6,Cc1cc(-c2cnc(NC3CC3)nc2-c2ccoc2)on1,-15.23
7,CSCCC1c2nc[nH]c2CCN1Cc1ccccc1C(F)(F)F (configuration not stated),2.921
8,O=C(Cn1ccc2c(Cl)cccc21)Nc1nc[nH]n1,5.076
9,CCCN1CCN(Cc2cc3cc(OCC)ccc3[nH]c2=O)CC1,16.06
10,COc1cccc2ncn(C(C)Cn3cccn3)c(=O)c12 (configuration not stated),-18.84
11,O=C(NC1CCN(CC2CC2)C1)N1CCC(OC2CCCCC2)CC1 (configuration not stated),28.71
12,CC(=O)N1CCC1c1nc(-c2ccc(C)s2)no1 (configuration not stated),7.935
13,O=C(NC(Cc1ccsc1)c1nccs1)C1CC1 (configuration not stated),1.52
14,COC(=O)[C@H](CC(C)C)NC(=O)c1snnc1-c1ccc(OC)cc1,25.36
15,Cn1cccc1C(O)CNC(=O)COc1ccccc1F (configuration not stated),31.15
16,Cn1cc(S(=O)(=O)NCC(C)(O)c2ccsc2)cn1 (configuration not stated),-58.46
17,COC(=O)Cn1nc(-c2ccccc2F)ccc1=O,-14.4
18,Cc1noc(COCC(=O)Nc2ccc(Br)c(C)n2)n1,11.41
19,CS(=O)(=O)N[C@H]1CCO[C@]2(CCN(C(=O)c3ccccn3)C2)C1.O=C(O)C(F)(F)F,4.539
20,COc1ccccc1OCCN(C)c1cc(C)nc(N)n1,-1.717
21,Cc1cc(NCCNS(=O)(=O)c2cn(C)nc2C)c2ccccc2n1,11.79
22,Cc1ncsc1C(=O)N1CCC(c2ncncc2-c2ccnc(N)c2)C1 (configuration not stated),-0.8467
23,CNC(=O)[C@@H]1CN(C(=O)C(C)C)C[C@H]1c1ccnc(N2CCCC2)n1.Cl,37.07
24,CC(=O)N1CCC2(C1)c1ccccc1S(=O)(=O)N2Cc1ccccc1 (configuration not stated),-2.139
25,CC1c2cccn2CCN1C(=O)CCc1nc(-c2ccccc2)no1 (configuration not stated),50.68

row,SMILES,Percent Effect [%]
1,O=C(Cc1cccs1)N1CC[C@H]2[C@@H]1CCC(=O)N2c1cccnc1.O=C(O)C(F)(F)F,4.016
2,O=C(NC1CCCCC1)c1ccc(Oc2ccc3nncn3n2)cc1,-7.341
3,O=C(c1cc(C2CC2)[nH]n1)N1CCN(Cc2ccc3c(c2)OCO3)CC1,83.19
4,Cc1nn(Cc2ccc(F)cc2)c2[nH]nc(N)c12,41.44
5,Cc1ccc(NS(=O)(=O)c2cnn(Cc3ccccc3)c2)c(C(=O)O)c1,-25.98
6,c1ccc2oc(CCCN3CCCC3Cn3cncn3)nc2c1 (configuration not stated),23.86
7,CC(C)S(=O)(=O)CC(=O)NCC(Cc1ccc(F)cc1)C(N)=O (configuration not stated),7.629
8,Cc1oc(C)c(C(=O)NS(=O)(=O)c2ccc3c(c2)OCCO3)c1Br,6.395
9,CCCn1nnnc1CN(C)C(C)c1ccc(C)cc1 (configuration not stated),18.09
10,Cc1cc(O)cc(C2CCCN2C(=O)c2ccn(C)n2)n1 (configuration not stated),-43.03
11,CCc1c(C)nc(SCc2ccccn2)[nH]c1=O,11.8
12,COc1ccccc1C1CC(=O)Nc2nc(N3CCCCC3)sc21 (configuration not stated),102.8
13,CCOc1c(Cl)cc(/C=C/c2ncc(C(=O)O)s2)cc1OC,33.38
14,Cn1cc(-c2csc(N3CCN(C(=O)OC(C)(C)C)CC3)n2)cn1,78.03
15,O=C(O)C(F)(F)F.O=C(c1ncccn1)N1C[C@H]2CCC[C@@]2(COc2ccccn2)C1,-0.9925
16,Cn1ccc2c(-c3cc(N4CCCCC4)ncn3)ccnc21,-7.071
17,CCOCC(=O)NCCc1nc(C)cc(C(F)(F)F)n1,8.236
18,COc1ccccc1N1CCN(CC(=O)NC(C)c2ccco2)CC1 (configuration not stated),25.38
19,CSCCC1c2nc[nH]c2CCN1Cc1cc(Cl)ccc1O (configuration not stated),102.1
20,Cc1ccc([C@]2(O)CC[C@H]3CN(Cc4ccccc4F)C[C@H]32)nc1.O=C(O)CC(O)(CC(=O)O)C(=O)O,8.735
21,CCOC(=O)[C@H]1CNC[C@H]1C(=O)OCC.Cl,36.02
22,CCOc1ccccc1CN(C)C(=O)CN1C(=O)OC[C@@H]1C(C)C,-25.38
23,CN1CCC(Nc2ccc(Cl)cc2OCC(F)(F)F)C1=O (configuration not stated),4.127
24,Cc1nc(CCN2CCC(Oc3ccccc3F)CC2)cs1,0.3496
25,O=C(CSC1CCCC1)N1CCN(c2ccc(-n3cncn3)nn2)CC1,-7.169

row,SMILES,Percent Effect [%]
1,O=C(c1ccno1)N1CCn2cc(CN3CCCCC3)nc2C1,6.548
2,Cc1nn(C)cc1C(=O)N1CCC(C(=O)c2nc3ccccc3s2)CC1,26.37
3,Cc1nnc(CN(Cc2ccc3c(c2)OCO3)C2CCCCC2)o1,52.33
4,N#Cc1ncn(CC(=O)Cc2c(F)cccc2Cl)n1,41.98
5,Cc1nc(C)n(CCC(=O)NCC2CCCOC2)n1 (configuration not stated),20.26
6,CN(CCc1ccncc1)c1cnn(C)c(=O)c1Br,-2.68
7,Cc1cc(CN2CCN(Cc3ccc(C#N)cc3F)CC2)no1,-3.509
8,CCn1nc(C)c2nc(C)nc(NC3CCCC3)c21,42.26
9,CCCSc1ncccc1C(=O)NCc1ccc(N(C)C)cc1,-11.44
10,COc1cccc(NC(=O)CN2CCN(S(C)(=O)=O)CC2)c1,13.93
11,O=C(O)C(F)(F)F.O=C1COC2(COCCN(Cc3ccsc3)C2)CN1c1ccoc1 (configuration not stated),-47.88
12,Cc1ccc(NC(=O)CS(=O)(=O)NC2CCC(C)CC2)nc1 (configuration not stated),59.09
13,O=C(CSC1CCCC1)N1CCN(C(=O)C2CC2c2cccs2)CC1 (configuration not stated),19.24
14,CCc1ccc(NC(=O)c2ncc(C(N)=O)cc2Cl)cc1F,15.72
15,CC(CNC(=O)Nc1ccc(C#N)cc1)N1CCc2ccccc21 (configuration not stated),62.86
16,COc1cccc(-c2nc(C)c(C(=O)N[C@H](CO)CCSC)s2)c1,3.237
17,O=C(Nc1c(F)cccc1F)N1CC(c2nc(C3CC3)no2)C1,10.47
18,CC(NC(=O)NCCNc1ccccn1)c1cccs1 (configuration not stated),-14.12
19,CCS(=O)(=O)N1CCc2ccc(NC(=O)NCCc3ccccc3)cc21,30.28
20,Cc1noc(C)c1NC(=O)CCn1cc(Br)ccc1=O,22.38
21,O=C(NC1CC1)C1(Cc2ccccc2-c2ccncc2)CCOCC1,-4.384
22,O=S(=O)(Nc1cnc(N2CCCC2)nc1)c1ccc(F)cc1F,-10.3
